Records with an inconclusive call do not appear. Calls of active or inactive are those of the source. Unless noted, no cut-off is given here; in the data, nearly all actives have AC50 up to about 26 µM.
Key:
[1] = growth inhibition of DIPG glioma cells, dose response, cell-based, SU-DIPG-XVII, MIPE5.0, CellTiter-Glo, qHTS (AID 1347060); conditions: SU-DIPG-XVII viability, CellTiter-Glo ATP luminescence;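 for AC50: cells exposed to compound for 48 hours before viability readout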
[2] = growth inhibition of DIPG glioma cells, dose response, cell-based, SU-DIPG-XIII, MIPE4.0, CellTiter-Glo, qHTS (AID 1347061; cut-off not given, nearly all actives have AC50 up to about 37 µM;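 note: cells exposed to compound for 48 hours before readout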); conditions: SU-DIPG-XIII viability, CellTiter-Glo ATP luminescence
[3] = growth inhibition of DIPG glioma cells, dose response, cell-based, JHH-DIPG-1, MIPE4.0, CellTiter-Glo, qHTS (AID 1347062; cut-off not given, nearly all actives have AC50 up to about 27 µM;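 for AC50: cells exposed to compound for two days before readout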); conditions: JHH-DIPG-1 viability, CellTiter-Glo ATP luminescence
[4] = growth inhibition of DIPG glioma cells, dose response, cell-based, SU-DIPG-IV, MIPE4.0, CellTiter-Glo, qHTS (AID 1347063; cut-off not given, nearly all actives have AC50 up to about 30 µM;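 note: compound exposure lasted 48 hours before the viability readout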); conditions: SU-DIPG-IV viability, CellTiter-Glo ATP luminescence
[5] = growth inhibition of DIPG glioma cells, dose response, cell-based, SU-DIPG-XIII, MIPE5.0, CellTiter-Glo, qHTS (AID 1347064; cut-off not given, nearly all actives have AC50 up to about 23 µM;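 for AC50: cells exposed to compound for 48 hours before the viability read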); conditions: SU-DIPG-XIII viability, CellTiter-Glo ATP luminescence
[6] = viability loss in pontine glioma line – cell-based, SU-DIPG-XXV, MIPE5.0, CellTiter-Glo, qHTS, dose response (AID 1347065); conditions: CellTiter-Glo ATP luminescence;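 note: cells exposed to compound for 48 hours before ATP readout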
[7] = SU-DIPG-VI glioma cell viability, MIPE4.0 library, CellTiter-Glo luminescence, qHTS (AID 1347066; cut-off not given, nearly all actives have AC50 up to about 30 µM;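 note: cells exposed to compound for 48 hours before readout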); conditions: CellTiter-Glo ATP luminescence
[8] = JHH-DIPG-1 glioma cell viability, MIPE5.0 library, CellTiter-Glo luminescence, qHTS (AID 1347067); conditions: JHH-DIPG-1 glioma viability, CellTiter-Glo ATP luminescence;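 note: cells exposed to compound for 48 hours before readout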
[9] = SU-DIPG-XXV glioma cell viability, MIPE5.0 library, qHTS (AID 1347068; cut-off not given, nearly all actives have IC50 up to about 30 µM;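 for IC50: cells exposed to compound for 48 hours before viability readout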)
[10] = sensitizers of A549 cells to miR-34 induction, primary screen, imaging, A549 dox-inducible miR-34, nuclei and caspase counts (AID 1347080;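 active = compounds whose cell count with miR-34 switched on is under 0.7 times the count with it off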); conditions: A549 miR-34 inducible, Hoechst nuclei count, 48 h
[11] = survival rescue of mitochondrial mutant cells in low glucose, primary screen, MELAS cybrids, Rieske KO mouse fibroblasts, CellTiter-Glo (AID 1508586;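 active = mean z-score across replicates of 1.96 or higher in either the MELAS or the Rieske mutant cell line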;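 note: z relative to plate mean and SD of compound and empty wells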)
[12] = stronger effect = lower value, cell number ratio, induced over uninduced
[13] = measured here: relative caspase fold change +Dox/-Dox
[14] = measured here: total cells with miR-34 induction, stronger effect = lower value
[15] = measured here: total cells without miR-34 induction
[16] = MELAS cybrid survival, CellTiter-Glo 48 h, stronger effect = higher value
[17] = Rieske KO mouse fibroblast survival, CellTiter-Glo 72 h

CCN(CC)Cc1ccc2cc(COC(=O)Nc3ccc(C(=O)NO)cc3)ccc2c1
AC50 [1]: 5.25 µM (active) | AC50 [2]: 11.8 µM (active) | AC50 [3]: 2.64 µM (active) | AC50 [4]: 5.26 µM (active) | AC50 [5]: 2.63 µM (active) | AC50 [6]: 1.66 µM (active) | AC50 [7]: 1.66 µM (active) | AC50 [8]: 1.48 µM (active) | IC50 [9]: 18.6 µM (active) | fold change [10, 12]: 1.01 (inactive) | fold change [10, 13]: 0.529 | cell count [10, 14]: 1260 | cell count [10, 15]: 1250 | z-score [11, 16]: 1.32 (inactive) | z-score [11, 17]: -3.38

c1ccc(CNc2nc(NCc3ccccc3)c3ccccc3n2)cc1
AC50 [1]: 14.8 µM (active) | AC50 [2]: 7.43 µM (active) | AC50 [3]: 23.5 µM (active) | AC50 [4]: 20.9 µM (active) | AC50 [5]: 16.6 µM (active) | AC50 [6]: 9.34 µM (active) | AC50 [7]: 23.5 µM (active) | AC50 [8]: 10.5 µM (active) | IC50 [9]: 29.5 µM (active) | fold change [10, 12]: 0.814 (inactive) | fold change [10, 13]: 0.477 | cell count [10, 14]: 3510 | cell count [10, 15]: 4310 | z-score [11, 16]: -0.415 (inactive) | z-score [11, 17]: -0.855

COc1ccnc2[nH]cc(C(=O)C(=O)N3CCN(C(=O)c4ccccc4)C[C@H]3C)c12
outcome [1]: inactive | outcome [2]: inactive | outcome [3]: inactive | outcome [4]: inactive | outcome [5]: inactive | outcome [6]: inactive | outcome [8]: inactive | outcome [9]: inactive

CC(C)(O)c1cc2nc(-c3cnc(N)nc3)nc(N3CCOCC3)c2s1
AC50 [1]: 1.18 µM (active) | AC50 [2]: 0.59 µM (active) | AC50 [3]: 0.833 µM (active) | AC50 [4]: 0.0526 µM (active) | AC50 [5]: 1.05 µM (active) | AC50 [6]: 0.417 µM (active) | AC50 [7]: 0.148 µM (active) | IC50 [9]: 1.18 µM (active)
